From PubChem BioAssay AID1159580 (chemical genetic matrix, 2015)
The whole screen tested about 5,500 compounds, of which about 2,000 (36%) were called active. About 18% were inconclusive and are not listed. Rule as the data show it: active = normalized growth mostly below about 0.91 (no sharp cut-off); inconclusive = no clear call, values can overlap the other calls; inactive = mostly above about 0.92. The list shows a part of the results.

Experiment: chemical genetic growth profiling, strain panel (AID 1159580);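 also: tested at 20 µM; growth read once vehicle control cultures reached saturation at 30 °C; 1 = growth at the plate median or of vehicle wells; lower values mean less growth of the strain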
Conditions: growth OD
[1] = S. cerevisiae deletion strains, locus YAL040C, strain CLN3, hits give low values
[2] = S. cerevisiae deletion strains, locus YDR150W, strain NUM1, hits give low values
[3] = S. cerevisiae deletion strains, locus YDR363W, strain ESC2, hits give low values
[4] = S. cerevisiae deletion strains, locus YER002W, strain NOP16, hits give low values
[5] = S. cerevisiae deletion strains, locus YGR078C, strain PAC10, hits give low values
[6] = S. cerevisiae deletion strains, locus YJR075W, strain HOC1, hits give low values
[7] = S. cerevisiae deletion strains, locus YNL128W, strain TEP1, hits give low values
[8] = S. cerevisiae deletion strains, locus YNL175C, strain NOP13, hits give low values
[9] = S. cerevisiae deletion strains, locus YNL197C, strain WHI3, hits give low values
[10] = S. cerevisiae deletion strains, locus YNL224C, strain SQS1, hits give low values
[11] = S. cerevisiae deletion strains, locus YNL322C, strain KRE1, hits give low values
[12] = S. cerevisiae deletion strains, locus YOR083W, strain WHI5 (second series), hits give low values
[13] = S. cerevisiae deletion strains, locus YPL055C, strain LGE1, hits give low values
[14] = S. cerevisiae deletion strains, locus YCL061C, strain MRC1 (second series), hits give low values
[15] = S. cerevisiae deletion strains, locus YMR263W, strain SAP30, hits give low values
[16] = S. cerevisiae deletion strains, locus YMR307W, strain GAS1, hits give low values
[17] = S. cerevisiae deletion strains, locus YNL153C, strain GIM3, hits give low values
[18] = S. cerevisiae deletion strains, locus YPL241C, strain CIN2, hits give low values
[19] = S. cerevisiae deletion strains, locus YBR229C, strain ROT2, hits give low values
[20] = S. cerevisiae deletion strains, locus YDL101C, strain DUN1, hits give low values
[21] = S. cerevisiae deletion strains, locus YHR030C, strain SLT2, hits give low values
[22] = S. cerevisiae deletion strains, locus YLR039C, strain RIC1, hits give low values
[23] = S. cerevisiae deletion strains, locus YAL013W, strain DEP1, hits give low values
[24] = S. cerevisiae deletion strains, locus YCL061C, strain MRC1, hits give low values
[25] = S. cerevisiae deletion strains, locus YEL061C, strain CIN8, hits give low values
[26] = S. cerevisiae deletion strains, locus YHR087W, strain rtc3, hits give low values
[27] = S. cerevisiae deletion strains, locus YJL187C, strain SWE1, hits give low values
[28] = S. cerevisiae deletion strains, locus YJR043C, strain POL32, hits give low values
[29] = S. cerevisiae deletion strains, locus YKL190W, strain CNB1, hits give low values
[30] = S. cerevisiae deletion strains, locus YLR058C, strain SHM2 (second series), hits give low values
[31] = S. cerevisiae deletion strains, locus YLR085C, strain ARP6, hits give low values
[32] = S. cerevisiae deletion strains, locus YLR262C, strain YPT6, hits give low values
[33] = S. cerevisiae deletion strains, locus YML094W, strain GIM5, hits give low values
[34] = S. cerevisiae deletion strains, locus YMR219W, strain ESC1, hits give low values
[35] = S. cerevisiae deletion strains, locus YNL298W, strain CLA4 (second series), hits give low values
[36] = S. cerevisiae deletion strains, locus YNR030W, strain Alg12, hits give low values
[37] = S. cerevisiae deletion strains, locus YOL006C, strain TOP1, hits give low values
[38] = S. cerevisiae deletion strains, locus YPR135W, strain CTF4, hits give low values
[39] = S. cerevisiae strains, strain wild type, hits give low values

Measured: normalized growth

C[N+](C)(C)CC=O
inactive: [1] 0.989 | [2] 1.01 | [3] 0.979 | [4] 0.989 | [5] 1.01 | [6] 0.999 | [7] 0.981 | [8] 1 | [9] 1.04 | [10] 0.993 | [11] 0.994 | [12] 1.06 | [13] 1.03

C/C=C(/C)C(=O)O[C@H]1C(C)=C2[C@H]([C@@H]1OC(=O)CCCCCCC)[C@@](C)(OC(C)=O)C[C@H](OC(=O)CCC)[C@@]1(O)[C@H]2OC(=O)[C@@]1(C)O
inactive: [1] 1 | [14] 0.995 | [2] 1.01 | [3] 1.02 | [4] 1.01 | [5] 0.995 | S. cerevisiae deletion strains, locus YGR229C, strain SMI1, hits give low values 1.05 | [15] 0.995 | [16] 0.968 | [7] 1.03 | [8] 1.02 | [9] 0.984 | [10] 0.988 | [12] 1

CCCCCC(CC(=O)NO)C(=O)NC(C(=O)N1CCCC1CO)C(C)C (centres undefined)
inactive: [1] 0.97 | [14] 0.995 | [3] 1.06 | [4] 0.971 | [5] 0.976 | [17] 0.976 | [8] 0.96 | [9] 0.987 | [10] 1.01 | [11] 1.01 | [12] 0.964 | [18] 0.97

COC(=O)C[C@H]1C(C)(C)C(OC(C)=O)[C@]2(O)C=C3C4CC(=O)O[C@@H](c5ccoc5)[C@]4(C)CCC3[C@@]1(C)C2=O (some centres undefined)
inactive: S. cerevisiae deletion strains, locus YBR021W, strain FUR4, hits give low values 0.996 | [19] 1 | S. cerevisiae deletion strains, locus YCL029C, strain bik1, hits give low values 1.01 | S. cerevisiae deletion strains, locus YDL035C, strain GPR1, hits give low values 1 | S. cerevisiae deletion strains, locus YDL074C, strain BRE1, hits give low values 1 | [20] 1.01 | S. cerevisiae deletion strains, locus YDL134C, strain PPH21, hits give low values 1.02 | S. cerevisiae deletion strains, locus YDL185W, strain tfp1, hits give low values 1.02 | S. cerevisiae deletion strains, locus YDL192W, strain arf1, hits give low values 1 | S. cerevisiae deletion strains, locus YDR101C, strain arx1, hits give low values 1.01 | S. cerevisiae deletion strains, locus YDR162C, strain NBP2, hits give low values 1.01 | S. cerevisiae deletion strains, locus YDR318W, strain mcm21, hits give low values 1.01 | S. cerevisiae deletion strains, locus YDR388W, hits give low values 1 | S. cerevisiae deletion strains, locus YDR502C, strain sam2, hits give low values 1.02 | S. cerevisiae deletion strains, locus YER110C, hits give low values 1 | S. cerevisiae deletion strains, locus YER155C, strain BEM2, hits give low values 1 | S. cerevisiae deletion strains, locus YER167W, strain BCK2, hits give low values 1.01 | S. cerevisiae deletion strains, locus YGL078C, strain dbp3, hits give low values 1.02 | S. cerevisiae deletion strains, locus YGL086W, strain mad1, hits give low values 1 | S. cerevisiae deletion strains, locus YGL248W, strain PDE1, hits give low values 1 | S. cerevisiae deletion strains, locus YGR135W, strain pre9, hits give low values 1.02 | S. cerevisiae deletion strains, locus YGR252W, strain gcn5, hits give low values 0.975 | [21] 1.01 | S. cerevisiae deletion strains, locus YHR079C, strain IRE1 (second series), hits give low values 1.02 | S. cerevisiae deletion strains, locus YHR094C, strain hxt1, hits give low values 1.01 | S. cerevisiae deletion strains, locus YHR129C, strain ARP1, hits give low values 1 | S. cerevisiae deletion strains, locus YHR200W, strain rpn10, hits give low values 1.01 | S. cerevisiae deletion strains, locus YIL066C, strain RNR3, hits give low values 0.997 | S. cerevisiae deletion strains, locus YIL073C, strain SPO22, hits give low values 1.06 | S. cerevisiae deletion strains, locus YIL125W, strain kgd1, hits give low values 1.01 | S. cerevisiae deletion strains, locus YIR030C, strain dcg1, hits give low values 1 | S. cerevisiae deletion strains, locus YJL095W, strain BCK1, hits give low values 1.03 | S. cerevisiae deletion strains, locus YJL134W, strain LCB3, hits give low values 1 | S. cerevisiae deletion strains, locus YJL168C, strain set2, hits give low values 1.01 | S. cerevisiae deletion strains, locus YJL187C, strain SWE1 (second series), hits give low values 1.02 | S. cerevisiae deletion strains, locus YKL009W, strain mrt4, hits give low values 0.992 | S. cerevisiae deletion strains, locus YKL068W, hits give low values 1.01 | S. cerevisiae deletion strains, locus YKL085W, strain MDH1 (second series), hits give low values 1.01 | S. cerevisiae deletion strains, locus YKL085W, strain MDH1, hits give low values 1.01 | S. cerevisiae deletion strains, locus YKR001C, strain vps1, hits give low values 1.01 | [22] 1.02 | S. cerevisiae deletion strains, locus YLR058C, strain SHM2, hits give low values 1 | S. cerevisiae deletion strains, locus YLR102C, strain apc9, hits give low values 1.01 | S. cerevisiae deletion strains, locus YLR268W, strain sec22, hits give low values 1.01 | S. cerevisiae deletion strains, locus YLR330W, strain CHS5, hits give low values 1.01 | S. cerevisiae deletion strains, locus YLR371W, strain rom2, hits give low values 1.01 | S. cerevisiae deletion strains, locus YLR418C, strain cdc73, hits give low values 1.03 | S. cerevisiae deletion strains, locus YML016C, strain PPZ1, hits give low values 0.999 | S. cerevisiae deletion strains, locus YML032C, strain rad52, hits give low values 1.01 | S. cerevisiae deletion strains, locus YML124C, strain tub3, hits give low values 1.01 | S. cerevisiae deletion strains, locus YMR078C, strain ctf18, hits give low values 1.01 | S. cerevisiae deletion strains, locus YMR223W, strain ubp8, hits give low values 1.01 | [16] 1.04 | S. cerevisiae deletion strains, locus YNL067W, strain RPL9B, hits give low values 1.02 | [17] 1.02 | S. cerevisiae deletion strains, locus YNL233W, strain BNI4, hits give low values 1.02 | S. cerevisiae deletion strains, locus YNL250W, strain rad50, hits give low values 1.01 | S. cerevisiae deletion strains, locus YNL271C, strain bni1, hits give low values 1.01 | S. cerevisiae deletion strains, locus YNL298W, strain CLA4, hits give low values 1 | S. cerevisiae deletion strains, locus YNL307C, strain MCK1, hits give low values 1.01 | S. cerevisiae deletion strains, locus YNR052C, strain pop2, hits give low values 1.01 | S. cerevisiae deletion strains, locus YOL012C, strain htz1 0.877 | S. cerevisiae deletion strains, locus YOL147C, strain pex11, hits give low values 1.01 | S. cerevisiae deletion strains, locus YOR061W, strain CKA2, hits give low values 0.997 | S. cerevisiae deletion strains, locus YOR069W, strain VPS5, hits give low values 1 | S. cerevisiae deletion strains, locus YOR136W, strain idh2, hits give low values 1.02 | S. cerevisiae deletion strains, locus YOR144C, strain elg1, hits give low values 1 | S. cerevisiae deletion strains, locus YOR184W, strain ser1, hits give low values 0.999 | S. cerevisiae deletion strains, locus YOR316C, strain cot1, hits give low values 1.01 | S. cerevisiae deletion strains, locus YPR119W, strain clb2, hits give low values 1.02 | S. cerevisiae deletion strains, locus YPR141C, strain kar3, hits give low values 1.01 | S. cerevisiae deletion strains, locus YPR163C, strain tif3, hits give low values 1.01 | S. cerevisiae deletion strains, locus YPR167C, strain met16, hits give low values 1.01 | S. cerevisiae deletion strains, strain wtn01, hits give low values 0.991

COc1ccccc1N1CCN(S(=O)(=O)c2ccc(C(F)(F)F)cc2)CC1
inactive: [23] 1 | [19] 0.99 | [24] 0.985 | [20] 1.01 | [2] 0.989 | [25] 1.02 | [5] 1 | [21] 1.09 | [26] 1.03 | [27] 0.985 | [28] 0.998 | [6] 0.99 | [29] 0.965 | [22] 0.952 | [30] 0.987 | [31] 0.927 | [32] 0.962 | [33] 0.995 | [34] 0.989 | [15] 0.977 | [16] 1.04 | [17] 1 | [35] 1.01 | [11] 0.99 | [36] 1 | [37] 1.03 | [13] 0.988 | [18] 0.888 | [38] 0.983 | [39] 0.976

Cc1oc(-c2ccccc2)cc1C(=O)N1CCN(c2ccc(C(F)(F)F)cn2)CC1
active: [23] 0.86 | [21] 0.433 | [31] 0.663 | [35] 0.826 | [36] 0.823 | [13] 0.709 | [38] 0.497
inactive: [19] 0.961 | [24] 0.984 | [20] 1 | [2] 0.858 | [25] 0.947 | [5] 0.963 | [26] 0.935 | [27] 0.988 | [28] 0.98 | [6] 0.964 | [22] 0.876 | [30] 0.977 | [32] 0.941 | [33] 0.875 | [34] 0.975 | [15] 0.919 | [16] 0.762 | [17] 0.978 | [11] 0.984 | [37] 0.795 | [39] 0.957

O=S(=O)(c1ccc(Cl)c(Cl)c1)N1CCN(c2ccc(C(F)(F)F)cn2)CC1
active: [31] 1.35 [resistant]
inactive: [23] 1 | [19] 1.01 | [24] 1.05 | [20] 1.05 | [2] 1.02 | [25] 0.998 | [5] 1.05 | [21] 1.09 | [26] 1.02 | [27] 1.03 | [28] 1.03 | [6] 1.06 | [29] 1.02 | [22] 1 | [30] 1.02 | [32] 1 | [33] 1.04 | [34] 1.01 | [15] 1.04 | [17] 1.04 | [35] 1.04 | [11] 1.01 | [36] 1.04 | [13] 1.07 | [18] 1.11 | [38] 0.99 | [39] 1.01
